Source: PubChem
ALOX12 inh: ALOX12 (human) lipoxygenase inhibition | purified 12hLO, xylenol orange hydroperoxide absorbance | Potency, µM (titrated, usually from 108 µM), usual class: inhibitors | 1.1% of 580,000 active
Target sequence (P18054 whole entry, looked up): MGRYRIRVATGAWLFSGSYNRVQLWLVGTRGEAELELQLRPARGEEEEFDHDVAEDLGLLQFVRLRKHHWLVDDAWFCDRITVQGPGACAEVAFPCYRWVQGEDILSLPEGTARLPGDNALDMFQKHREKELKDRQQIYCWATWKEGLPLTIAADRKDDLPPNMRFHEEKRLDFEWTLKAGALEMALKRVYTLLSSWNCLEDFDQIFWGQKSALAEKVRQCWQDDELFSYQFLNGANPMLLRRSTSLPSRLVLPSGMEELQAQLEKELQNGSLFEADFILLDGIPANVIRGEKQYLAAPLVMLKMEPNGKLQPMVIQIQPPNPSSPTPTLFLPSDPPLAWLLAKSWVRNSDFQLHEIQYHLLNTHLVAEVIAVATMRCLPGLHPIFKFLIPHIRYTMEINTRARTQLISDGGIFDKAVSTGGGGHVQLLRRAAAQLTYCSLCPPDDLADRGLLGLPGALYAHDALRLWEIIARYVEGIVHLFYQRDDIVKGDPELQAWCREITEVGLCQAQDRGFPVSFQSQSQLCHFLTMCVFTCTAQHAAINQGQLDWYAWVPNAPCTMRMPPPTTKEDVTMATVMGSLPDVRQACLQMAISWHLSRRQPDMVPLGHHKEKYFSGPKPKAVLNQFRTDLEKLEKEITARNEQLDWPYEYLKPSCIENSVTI
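Purified human 12hLO at 150 nM in 25 mM Hepes, 0.01% Triton X-100, pH 7.0, preincubated 15 min at room temperature with compound. Reaction started with 40 uM arachidonic acid, 30 min at room temperature. Hydroperoxide measured by Fe-xylenol orange, 573/405 nm absorbance ratio.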
DT40 TDP1 no CPT: qHTS for Inhibitors of human tyrosyl-DNA phosphodiesterase 1 (TDP1): qHTS in cells in absence of CPT; DT40 Tdp1-/- hTDP1 cells, no CPT, ATP luminescence, 48 h; Potency, µM (doses to about 46.2 µM), hits mostly inhibitors; 15% of 420,000 active; note: nearly all actives have a fitted effect of over 55% in size
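Chicken DT40 Tdp1-/- cells complemented with human TDP1, screened without camptothecin (DMSO vehicle only), 400 cells/well. Compounds pin-transferred, cells incubated at 37 °C for at least 48 hr. Growth read as ATP-dependent luminescence (CellTiter-Glo, 30 min at RT).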
Gal4-VP16 FLuc: Gal4-VP16 reporter inhibition counter-screen | 3.5% of 310,000 active | AID 2546 | Drosophila S2 Gal4-VP16 UAS-luciferase, luminescence, 20 h | Potency, µM (doses to about 53.6 µM), hits mostly inhibitors;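 note: Gal4-VP16 expression switched on by copper sulfate through the metallothionein promoter; nearly all actives have a fitted effect of over 50% in size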
ELG1 repair inh: blocks ELG1-dependent DNA repair in HEK293T cells; HEK293T ELG1-luciferase reporter, luminescence, 16 h; DNA damage induced by 5-fluorouridine; 2.3% of 330,000 active; Potency, µM (titrated, usually from 46.1 µM), hits mostly inhibitors; note: nearly all actives have a fitted effect of over 55% in size
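Overnight (16 hr) co-exposure of 2,000 cells/well to 5-fluorouridine and compound at 37 °C preceded detection. Luciferase was quantified via ONE-Glo luminescence; loss of signal denotes inhibition.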
DT40 TDP1 CPT: growth inhibition of DT40 Tdp1-/-;hTDP1 cells with camptothecin (screen for TDP1 inhibitors); 12% of 420,000 active; Potency, µM (series often up to 46.2 µM), most hits filed as inhibitors; chicken DT40 Tdp1-/-;hTDP1 cells + 20 nM CPT, ATP luminescence, 48 h; note: nearly all actives have a fitted effect of over 55% in size
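Cell growth measured by CellTiter-Glo luminescence after a minimum 48 h, 37 C compound exposure with 20 nM CPT in Tdp1-knockout DT40 cells stably expressing hTDP1, seeded 400/well; qHTS titration format.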
RORg inh: ROR gamma (mouse) transcription inhibition. Potency, µM (doses to about 53.6 µM), hits mostly inhibitors. Drosophila S2 Gal4-RORgamma UAS-luciferase reporter, 20 h. 5.4% of 310,000 active; note: nearly all actives have a fitted effect of over 60% in size
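Read-out: Photinus luciferase luminescence; inhibitors lower reporter signal. Insect Schneider cells with Gal4-ROR gamma fusion under metallothionein promoter, UAS reporter; 700 uM final copper sulfate induction, 20 hr, ambient temperature.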
Large screens that a line does not name were inactive. Sampled rows, rich in hits. Any-hit rate of the full collection: about 15%. Calls come from the whole dose curve; as a rule, active = well fitted curve in the direction sought with a large enough effect; inconclusive = small, poorly fitted or top-dose-only effect, or another doubt; inactive = no such curve, though single readings can be large; an effect the other way counts as inactive or inconclusive.

Cc1ccccc1NC(=O)c1ccc(Cl)c(S(=O)(=O)N2CCCCCC2)c1	DT40 TDP1 no CPT 16µM, DT40 TDP1 CPT inconclusive (no result: Gal4-VP16 FLuc, ELG1 repair inh, RORg inh)
CNC(=O)c1noc([C@@H]2CC(F)(F)CN2C2CCOCC2)n1	none (no result: DT40 TDP1 no CPT, Gal4-VP16 FLuc, ELG1 repair inh, DT40 TDP1 CPT, RORg inh)
COC(=O)C1=C(C)N(Cc2ccccc2)C(=NCCc2ccccn2)N[C@H]1c1cccc(C(F)(F)F)c1	ALOX12 inh inconclusive, DT40 TDP1 no CPT 15µM, DT40 TDP1 CPT 7.3µM, RORg inh inconclusive
Cc1cc(C(=O)N2CC(F)(F)C[C@H]2c2nc(C3CC3)no2)on1	none (no result: DT40 TDP1 no CPT, Gal4-VP16 FLuc, ELG1 repair inh, DT40 TDP1 CPT, RORg inh)
O=C(NCCCc1ccccc1)c1n[nH]c2c1CN(C(=O)c1c(F)cccc1F)CC2	none (no result: DT40 TDP1 no CPT, Gal4-VP16 FLuc, ELG1 repair inh, DT40 TDP1 CPT, RORg inh)
CCc1ccc(-c2cc(C(F)(F)F)on2)cc1S(=O)(=O)NCc1ccccc1	none (no result: DT40 TDP1 no CPT, Gal4-VP16 FLuc, ELG1 repair inh, DT40 TDP1 CPT, RORg inh)
COc1ccc(-c2c[n+]3c4n2CCCCC4=C(c2ccc(Br)cc2)C3)cc1	DT40 TDP1 no CPT 10.3µM, ELG1 repair inh inconclusive, DT40 TDP1 CPT 6.51µM
CCOc1cccc(-c2cc(C(=O)O)c3cc(C)cc(C)c3n2)c1	none (no result: DT40 TDP1 no CPT, Gal4-VP16 FLuc, ELG1 repair inh, DT40 TDP1 CPT, RORg inh)
O=c1cc(CN2CCN(c3cccc(Cl)c3)CC2)c2cc(O)c(-c3ccccc3)cc2o1	DT40 TDP1 no CPT 18.4µM, DT40 TDP1 CPT 13µM, RORg inh inconclusive
C=C1C[C@@]23CCC4[C@@](C)(CCC[C@@]4(C)C(=O)OC)C2CC[C@]1(OC(C)=O)C3 (some centres not stated)	DT40 TDP1 no CPT inconclusive, DT40 TDP1 CPT 18µM (no result: Gal4-VP16 FLuc, RORg inh)
CCOc1ccc(-n2nc(CO)c(C(=O)NCc3cccs3)n2)cc1	DT40 TDP1 no CPT 16.4µM, DT40 TDP1 CPT inconclusive (no result: Gal4-VP16 FLuc, ELG1 repair inh, RORg inh)
COC(=O)c1ccc2nc(NC(=O)C3CCCCC3)sc2c1	ELG1 repair inh inconclusive, DT40 TDP1 CPT inconclusive
CCCCCCCCN1C(=O)[C@H](CC(=O)NCc2ccc(OC)c(OC)c2)C[C@@]2(C(=O)OC)CC(C)(C)CC=C12	ALOX12 inh inconclusive, DT40 TDP1 no CPT 18.4µM, DT40 TDP1 CPT 18.4µM (no result: Gal4-VP16 FLuc, ELG1 repair inh, RORg inh)
Cc1nn2c(c1-c1ccccc1OCc1ccccc1)N(C(=O)COc1ccccc1)CCC2	none (no result: DT40 TDP1 no CPT, Gal4-VP16 FLuc, ELG1 repair inh, DT40 TDP1 CPT, RORg inh)
Cc1ccc(Nc2c(-c3cccnc3)nc3ccc(Br)cn23)cc1	DT40 TDP1 no CPT inconclusive, DT40 TDP1 CPT inconclusive
COCCCNc1nc2c(c(=O)n(C)c(=O)n2C)n1Cc1ccc(Cl)c(Cl)c1	none (no result: DT40 TDP1 no CPT, Gal4-VP16 FLuc, ELG1 repair inh, DT40 TDP1 CPT, RORg inh)
CN(C)c1ccc(-c2ccnc3c2CC(C)(C(=O)NCc2cccc(Cl)c2)O3)cc1 (configuration not stated)	ALOX12 inh inconclusive, DT40 TDP1 no CPT 21µM, DT40 TDP1 CPT 23µM (no result: Gal4-VP16 FLuc, ELG1 repair inh, RORg inh)
CCc1cc2c(CN3CCN(c4ccccc4)CC3)cc(=O)oc2cc1O	none (no result: DT40 TDP1 no CPT, Gal4-VP16 FLuc, ELG1 repair inh, DT40 TDP1 CPT, RORg inh)
CCCNc1ncc(CN2CCC(Cc3nn(C)c(=O)n3CC)CC2)cn1	none (no result: DT40 TDP1 no CPT, Gal4-VP16 FLuc, ELG1 repair inh, DT40 TDP1 CPT, RORg inh)
CCn1ccnc1CN(C)C(=O)c1cc(-c2cnc(N)nc2)nc2c(C)cccc12	none (no result: DT40 TDP1 no CPT, Gal4-VP16 FLuc, ELG1 repair inh, DT40 TDP1 CPT, RORg inh)
CC[C@]12c3[nH]c4ccccc4c3CCN1C(=O)C(CC(=O)NCCc1ccccn1)C[C@@H]2C(=O)N1CCN(C(=O)c2ccco2)CC1 (some centres not stated)	none (no result: Gal4-VP16 FLuc, RORg inh)
CC(=O)Nc1cccc(-c2ccnc3c2CC(C)(C(=O)NCc2cccs2)O3)c1 (configuration not stated)	DT40 TDP1 no CPT 4.1µM, DT40 TDP1 CPT inconclusive (no result: Gal4-VP16 FLuc, ELG1 repair inh, RORg inh)
O=C(c1cccc(OC2CN(Cc3cccc(F)c3F)C2)c1)N1CCOCC1	none (no result: DT40 TDP1 no CPT, Gal4-VP16 FLuc, ELG1 repair inh, DT40 TDP1 CPT, RORg inh)
Cc1ccc(-c2nc(C(=O)NCCCN(C)C)cc3c2[nH]c2ccccc23)cc1	ALOX12 inh inconclusive, DT40 TDP1 no CPT 23µM, Gal4-VP16 FLuc inconclusive, DT40 TDP1 CPT inconclusive, RORg inh inconclusive
COc1ccccc1CCNC(=O)Cc1c(C)c2cc3c(C(C)(C)C)coc3c(C)c2oc1=O	DT40 TDP1 no CPT 21µM, DT40 TDP1 CPT 26µM (no result: Gal4-VP16 FLuc, ELG1 repair inh, RORg inh)
CN1C[C@H](NC2CCC2)CCC[C@@H](C(=O)NC2CCOCC2)CC1=O	none (no result: DT40 TDP1 no CPT, Gal4-VP16 FLuc, ELG1 repair inh, DT40 TDP1 CPT, RORg inh)
CC(=O)Oc1ccc(Nc2ccccc2)cc1	ALOX12 inh inconclusive, DT40 TDP1 no CPT inconclusive, DT40 TDP1 CPT 18.4µM, RORg inh inconclusive
COc1ccc(CNCCC(c2ccccc2)c2ccc3c(c2)OCO3)cc1 (configuration not stated)	ALOX12 inh inconclusive, DT40 TDP1 no CPT 5.8µM, Gal4-VP16 FLuc inconclusive, DT40 TDP1 CPT 5.8µM, RORg inh inconclusive
Nc1c(N=Nc2ccc(-c3ccc(N=Nc4cc(S(=O)(=O)O)c5ccccc5c4N)cc3)cc2)cc(S(=O)(=O)O)c2ccccc12	DT40 TDP1 no CPT inconclusive, Gal4-VP16 FLuc inconclusive, DT40 TDP1 CPT inconclusive (no result: ALOX12 inh, ELG1 repair inh)
C=CCN1C(=O)c2ccccc2Sc2ccc(C(=O)N3CCN(C)CC3)cc21	DT40 TDP1 no CPT inconclusive, ELG1 repair inh inconclusive, DT40 TDP1 CPT inconclusive
CN(C)S(=O)(=O)c1ccc(Cl)c(NC(=O)CN2CCN(Cc3ccc4c(c3)OCO4)CC2)c1	DT40 TDP1 no CPT 21µM, ELG1 repair inh 21µM, DT40 TDP1 CPT inconclusive
CC(=O)OCC(=O)[C@@]1(O)CCC2C3CCC4=CC(=O)CC[C@]4(C)C3C(O)C[C@]21C (some centres not stated)	none (no result: ALOX12 inh, ELG1 repair inh)
